DAX1 inh-1: DAX1 (NR0B1) inhibitors on StAR promoter, primary screen, cell-based, luminescence, SF-1 (NR5A1), full-length DAX-1; 1.1% of 370,000 active; HEK293T StAR-luciferase reporter, SF-1/DAX-1 repression relief; inhibition, % at 6.8 µM;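 active = inhibition above the mean over all tested compounds plus 3 SD, cut at about 3.6% in these data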;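 note: 0% = DAX-1 cells with DMSO and 100% = cells lacking DAX-1 with DMSO; higher inhibition means more luminescence from relief of DAX-1 repression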
hgDAF12 agonist: H. glycines DAF-12 receptor agonists, primary screen, cell-based, luminescence, HEK293, GAL4 fusion, UAS-luciferase | HEK293 GAL4-hgDAF12 UAS-luciferase reporter, agonist luminescence; normalized to butyrate control | 1.8% of 370,000 active | activation, % at 6.8 µM | AID 687014, 2013 | Nuclear hormone receptor DAF-12 (Heterodera glycines), GAL4 fusion;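 active = activation above a cutoff set at the mean of all screened compounds plus 3 SD, cut at about 10% in these data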;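 note: 0% = DMSO wells and 100% = sodium butyrate wells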
ssDAF12 agonist: S. stercoralis DAF-12 nuclear receptor activators, primary screen, cell-based, luminescence, HEK293, GRIP1 co-expression, lit1-tk-luc; activation, % at 6.8 µM; Nuclear hormone receptor DAF-12 (Strongyloides stercoralis); 1% of 370,000 active; HEK293 ssDAF-12/GRIP1 lit1-tk-luc reporter; % of 3 µM dafachronic acid response;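 active = activation above the mean over all tested compounds plus 3 SD, cut at about 0.9% in these data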;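 note: 0% = DMSO-only wells and 100% = 3 µM delta7-dafachronic acid wells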
hcDAF12 agonist: H. contortus DAF-12 nuclear receptor activators, primary screen, cell-based, luminescence, HEK293, lit1-tk-luc reporter | HEK293 hcDAF-12 lit1-tk-luc reporter; 0% DMSO, 100% Δ7-dafachronic acid | activation, % at 6.8 µM | 1.4% of 370,000 active;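 active = activation above the mean of all tested compounds plus 3 SD, cut at about 5.5% in these data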;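 note: 100% = response to 3 µM Δ7-dafachronic acid high control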
AHR activator: AHR activators, primary screen, cell-based, luminescence, luciferase reporter, human | AHR-responsive luciferase reporter cells | 2.5% of 320,000 active | Aryl hydrocarbon receptor (Homo sapiens), P35869 | activation, % at 5 µM; in the data active = activation above about 47%;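 note: 0% = vehicle wells and 100% = reference agonist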
DAX1 inh-2: DAX1 (NR0B1) inhibitors, primary screen, cell-based, HEK293, Gal4-DAX1, luciferase luminescence; 0.99% of 340,000 active; AID 504766, 2011; inhibition, % at 6.75 µM; HEK293 Gal4-DAX1 luciferase reporter; Nuclear receptor subfamily 0 group B member 1 (Homo sapiens), P51843;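 active = inhibition above the mean over all tested compounds plus 3 SD, cut at about 4.2% in these data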;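 note: 0% = DAX1-transfected cells with DMSO and 100% = empty-vector control cells with DMSO; inhibition shows as a rise in luminescence from relieved DAX1 repression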
Target sequence (P51843 207-470 limits assumed): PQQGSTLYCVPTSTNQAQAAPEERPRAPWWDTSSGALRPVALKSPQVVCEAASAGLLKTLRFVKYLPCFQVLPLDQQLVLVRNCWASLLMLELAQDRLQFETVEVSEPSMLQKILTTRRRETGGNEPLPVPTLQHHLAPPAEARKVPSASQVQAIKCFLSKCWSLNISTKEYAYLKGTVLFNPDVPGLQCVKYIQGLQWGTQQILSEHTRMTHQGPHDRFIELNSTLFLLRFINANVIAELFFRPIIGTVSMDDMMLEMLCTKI
AHR act confirm: AHR activators, confirmation, cell-based, luminescence, luciferase reporter, human | shares compounds with AHR activator | human cells, AHR-responsive luciferase reporter | activation, % at 9 µM | 87% of 2,300 active; in the data active = activation above about 49%;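 note: HepG2 hepatoma cells carrying a DRE-driven firefly luciferase reporter; 0% = vehicle wells and 100% = reference agonist wells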
PXR act counter: human PXR activators, counter-screen for AHR activator project, cell-based, luciferase luminescence. 88% of 2,300 active. shares compounds with AHR activator. activation, % at 11.6 µM. cell-based PXR reporter; in the data active = activation above about 11%;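 note: human hepatoma DPX-2 cells expressing full-length human PXR; 0% = DMSO and 100% = reference agonist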
DAX1 inh confirm: DAX1 (NR0B1) inhibitors relieving SF-1 repression, confirmation, cell-based, luminescence, HEK293T, full-length DAX-1, SF-1 activated StAR promoter; shares compounds with DAX1 inh-1; HEK293T StAR-promoter luciferase reporter, SF-1/DAX-1 repression; inhibition, % at 6.8 µM; 87% of 2,400 active; AID 652134, 2013;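 active = inhibition above the average of every tested compound plus 3 SD, cut at about 3.8% in these data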;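 note: 0% = DAX-1 cells with DMSO and 100% = no DAX-1 control cells with DMSO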
SF1 mutant ctr: StAR reporter signal changes without DAX1, counter-screen for DAX1 inhibitor project, cell-based, luminescence, AF-2 mutant SF-1, transactivation | shares compounds with DAX1 inh-1 | HEK293 StAR-luciferase, SF-1 AF2 mutant | 78% of 2,400 active | inhibition, % at 6.8 µM | AID 652136, 2013;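 active = inhibition above the mean of all tested compounds plus 3 SD, cut at about 3% in these data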;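 note: 0% = DAX-1 transfected cells with DMSO and 100% = cells without DAX-1 with DMSO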
LXR ag: LXR agonists, Gal4 luciferase reporter, confirmation, counter-screen for hcDAF-12 agonist project, cell-based, luminescence, HEK293, H. contortus campaign. shares compounds with hcDAF12 agonist. HEK293 Gal4-LXR tk-luc reporter, 24 h; normalized: DMSO 0%, positive control 100%. activation, % at 6.8 µM. 3,400 tested, under 10 active;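 active = mean percent activation of the reporter above a cutoff set as the average over tested compounds plus their standard deviation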
Target sequence (P55055 whole entry, looked up, the tested form may be a part): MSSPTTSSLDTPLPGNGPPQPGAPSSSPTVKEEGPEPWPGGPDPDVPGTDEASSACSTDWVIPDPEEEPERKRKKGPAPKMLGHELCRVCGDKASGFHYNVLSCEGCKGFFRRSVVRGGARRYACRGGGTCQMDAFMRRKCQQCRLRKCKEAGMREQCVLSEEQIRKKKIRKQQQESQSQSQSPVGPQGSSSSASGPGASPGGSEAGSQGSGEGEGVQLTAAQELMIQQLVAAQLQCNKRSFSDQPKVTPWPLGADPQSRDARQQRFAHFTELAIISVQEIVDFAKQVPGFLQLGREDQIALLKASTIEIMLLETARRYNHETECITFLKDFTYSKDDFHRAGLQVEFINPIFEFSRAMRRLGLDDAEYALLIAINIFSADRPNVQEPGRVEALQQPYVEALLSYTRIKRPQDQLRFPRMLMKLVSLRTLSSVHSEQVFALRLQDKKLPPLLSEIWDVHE
hcDAF12 conf: H. contortus DAF-12 receptor agonists, confirmation, cell-based, luminescence, HEK293, lit1-tk-luc, triplicate; shares compounds with hcDAF12 agonist; 61% of 3,400 active; HEK293 hcDAF-12 lit1-tk-luc reporter; % of Δ7-dafachronic acid response; activation, % at 6.8 µM;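 active = mean activation across triplicate tests above the threshold derived from the earlier primary screen, cut at about 5.5% in these data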;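 note: 0% = DMSO only wells and 100% = 3 µM Δ7-dafachronic acid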
hgDAF12 ag: H. glycines DAF-12 receptor agonists, confirmation, cell-based, luminescence, HEK293, GAL4-LBD fusion; shares compounds with hgDAF12 agonist; HEK293 GAL4-hgDAF12 luciferase reporter, agonist mode; percent of butyrate response; activation, % at 6.8 µM; 80% of 3,300 active;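 active = mean activation over triplicate wells above the hit cutoff derived from the earlier primary screen, cut at about 11% in these data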;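 note: 0% = DMSO low control and 100% = 2 mM sodium butyrate high control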
LXR ag 2: LXR agonists, Gal4 luciferase reporter, confirmation, counter-screen for hgDAF-12 agonist project, cell-based, luminescence, HEK293, H. glycines campaign; shares compounds with hgDAF12 agonist; 24 h; activation, % at 6.8 µM; 3,300 tested, under 10 active; AID 743051, 2013;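 active = mean activation of the triplicate above a set limit carried over from the primary screen, none filed active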
Active calls of the source: *; / = no result given. Shown are actives, neighbours in structure and some others; about 5.7% of the full set was active somewhere.

SMILES	DAX1 inh-1	hgDAF12 agonist	ssDAF12 agonist	hcDAF12 agonist	AHR activator	DAX1 inh-2	AHR act confirm	PXR act counter	LXR ag	hcDAF12 conf	hgDAF12 ag	LXR ag 2	others
CC(C)(C)N(NC(=O)Nc1cccc(F)c1)C(=O)c1ccccc1Cl	0.4	0.3	-0.8	-0.4	/	/	/	/	/	/	/	/
Cc1[nH]nc(SCC(=O)NC2CCCCC2)c1[N+](=O)[O-]	0.2	0.4	-1.5	-0.5	3.0	2.1	/	/	/	/	/	/
Clc1ccc2nc3c4ccccc4cnn3c2c1	3.0	19.2*	1.1*	18.4*	105.0*	2.5	89.6*	4.0	1.6	17.0*	21.9*	1.2
Cn1c(NC(=O)CCc2ccccc2)cc(=O)n(C)c1=O	4.1*	14.1*	1.6*	9.4*	148.6*	0.6	108.6*	24.5*	0.8	7.5*	12.8*	0.5
N/C(=N\OC(=O)c1cccc2ccccc12)c1cccnc1	0.7	14.4*	1.6*	12.0*	84.6*	-0.2	55.3*	14.9*	0.3	9.0*	12.3*	0.3
COc1ccc(Oc2nc(-c3ccncc3)nc3ccccc23)cc1	-0.6	1.6	-0.8	0.6	16.7	/	/	/	/	/	/	/
CN1CCSc2ccc(C(=O)Nc3ccc(Cl)cc3)cc21	1.9	17.9*	-0.6	3.5	215.1*	7.0*	135.3*	70.2*	/	/	17.1*	0.9
Oc1cccc(-c2nc3ccccc3s2)c1	5.3*	17.4*	3.6*	21.3*	85.8*	-0.6	58.3*	12.0*	2.4	15.6*	23.8*	1.2	DAX1 inh confirm=11.0*;SF1 mutant ctr=8.3*
COc1ccc(/C=C2\CCC(C3CCCC3)C2=O)cc1OC (stereo not drawn)	0.9	2.5	-0.7	-1.9	6.2	0.9	/	/	/	/	/	/
Cc1c(Cl)cccc1NC(=O)NCc1cccnc1	-0.1	1.4	-1.3	-2.3	/	0.3	/	/	/	/	/	/
O=C(Nc1cccc(Cl)c1N1CCOCC1)c1cc([N+](=O)[O-])ccc1N1CCOCC1	-1.1	-0.5	-0.9	-0.1	-2.1	-1.0	/	/	/	/	/	/
O=C(Nc1ccccn1)c1ccc2ccccc2n1	3.6	16.7*	3.7*	19.1*	84.2*	1.2	167.9*	24.0*	2.2	21.8*	18.4*	0.9
Cc1noc(C)c1C(=O)N1CCC1(C)C(=O)NS(=O)(=O)c1cccc(F)c1 (stereo not drawn)	0.7	-2.1	-1.4	-0.3	/	/	/	/	/	/	/	/
Cc1cc(C(=O)Nc2ccccn2)no1	0.6	7.7	-0.2	2.6	-3.4	1.3	/	/	/	/	/	/
Cc1ccc(S(=O)(=O)NC(=O)Nc2cccc([N+](=O)[O-])c2)cc1	-0.5	1.1	-0.7	-2.1	-0.9	0.3	/	/	/	/	/	/
O=C(Nc1ccc(Cl)cc1)c1ccc(Br)cc1F	7.5*	17.9*	0.8	9.6*	96.9*	4.0	130.5*	64.8*	1.3	5.5	19.8*	1.1	DAX1 inh confirm=10.6*;SF1 mutant ctr=7.5*
CCOC(=O)C(CC)n1nc(C)n2c(cc3sccc32)c1=O (stereo not drawn)	-0.1	-0.3	-1.0	-0.7	-0.1	-0.7	/	/	/	/	/	/
Nn1c(SCC(=O)Nc2ccc(OCc3ccccc3)cc2)nnc1-c1cc(-c2ccccc2)n[nH]1	-2.3	0.1	-0.8	-0.1	/	/	/	/	/	/	/	/
Cc1ccc(NC(=O)c2cccc3cccnc23)cc1	1.6	16.7*	2.7*	8.8*	120.9*	3.8	109.6*	30.1*	1.0	10.2*	18.6*	0.7
O=C(Nc1nc2c(s1)COc1ccccc1-2)c1cccs1	11.9*	14.7*	-1.6	-0.4	129.4*	4.8*	129.0*	16.2*	/	/	7.4	0.2	DAX1 inh confirm=8.8*;SF1 mutant ctr=9.4*
Fc1ccc(-c2cnn3c(-c4ccncc4)ccnc23)cc1	2.5	15.6*	0.5	3.5	134.6*	2.9	45.0	26.5*	/	/	17.9*	0.9
COc1ccc(-c2cc(-c3ccccc3)nc3ncnn23)cc1	-1.8	-0.4	-1.3	-3.3	8.4	0.7	/	/	/	/	/	/

Screens: PubChem BioAssay, The Scripps Research Institute Molecular Screening Center
